# According to PubChem BioAssay (NCI):
# This is part of a sample that, as a whole, favours compounds with a hit. Of some 79,000 tested, about 15% had one in any assay. Values without a mark were called inactive. Calls of active or inactive are those of the source. No stated cut-off is given here; in the data, active means growth inhibition above about 70%; inactive means the rest.
# How the values were obtained:
# [1] = NCI Yeast Anticancer Drug Screen. Data for the rad52 strain (AID 147);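 further: 0% = growth of vehicle-treated control cultures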; conditions: S. cerevisiae rad52 mutant growth inhibition, hits give high values
# Method in brief: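 Compounds are applied to a genetically defined yeast strain lacking normal DNA damage repair, and inhibition of growth is expressed relative to cultures given vehicle only.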
# [2] = NCI Yeast Anticancer Drug Screen. Data for the wt1 strain (AID 149);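 further: 0% = growth of vehicle-treated wt1 cultures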; conditions: S. cerevisiae wt1 strain (SPY 50644) growth inhibition, hits give high values
# Method in brief: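 Readout: yeast growth inhibition, normalised to vehicle controls, in the wt1 strain exposed to test compounds.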
# [3] = NCI Yeast Anticancer Drug Screen. Data for the rad50EPP+ strain (AID 151);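 further: 0% = growth of vehicle-treated control cultures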; conditions: S. cerevisiae rad50 mutant strain, hits give high values
# Method in brief: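 Compounds were applied to the rad50EPP+ yeast strain, which bears a defined DNA repair alteration, and growth inhibition was determined relative to vehicle-treated cultures.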
# [4] = NCI Yeast Anticancer Drug Screen. Data for the mgt1 strain (AID 153); conditions: S. cerevisiae mgt1 mutant growth inhibition, hits give high values
# Method in brief: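 Strain: mgt1 yeast, one of a set carrying defined DNA damage repair or cell cycle control alterations. Compound-treated growth compared with vehicle.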
# [5] = NCI Yeast Anticancer Drug Screen. Data for the rad50 strain (AID 155);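 further: 0% = growth of vehicle-only cultures of the same strain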; conditions: S. cerevisiae rad50 strain growth inhibition, hits give high values
# Method in brief: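 Compounds were tested on a yeast strain with an engineered DNA damage repair alteration; the reported value is growth inhibition normalised to vehicle treatment.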
# [6] = NCI Yeast Anticancer Drug Screen. Data for the mec2-1 strain (AID 157); conditions: S. cerevisiae mec2-1 strain, hits give high values
# Method in brief: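 Strain: mec2-1 (DNA repair/cell cycle alteration). Compound exposure, then growth measured; inhibition expressed relative to vehicle.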
# [7] = NCI Yeast Anticancer Drug Screen. Data for the rad14 strain (AID 159);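 further: 0% = growth of vehicle-treated control cultures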; conditions: S. cerevisiae rad14 strain growth inhibition, hits give high values
# Method in brief: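 Compound-treated yeast with a defined DNA-repair lesion; growth inhibition normalised to vehicle-treated cultures.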
# [8] = NCI Yeast Anticancer Drug Screen. Data for the sgs1 mgt1 strain (AID 161);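 further: 0% = growth of cultures given vehicle only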; conditions: S. cerevisiae sgs1 mgt1 strain, hits give high values
# Method in brief: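 Inhibition of yeast growth, normalised to vehicle-treated controls, is reported for a strain bearing genetic alterations in DNA damage repair.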
# [9] = NCI Yeast Anticancer Drug Screen. Data for the CLN2oe strain (AID 163);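 further: 0% = growth of vehicle-only control cultures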; conditions: S. cerevisiae CLN2oe strain, hits give high values
# Method in brief: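 Growth of a genetically modified yeast strain is measured after compound exposure and compared with cultures given vehicle alone.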
# [10] = NCI Yeast Anticancer Drug Screen. Data for the cln2 rad14 strain (AID 165);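 further: 0% = growth equal to vehicle treated cultures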; conditions: S. cerevisiae cln2 rad14 strain, hits give high values
# Method in brief: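 Compounds are applied to the cln2 rad14 yeast strain, and growth is then compared with that of vehicle-treated cultures to give inhibition.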
# [11] = NCI Yeast Anticancer Drug Screen. Data for the bub3 strain (AID 167); conditions: S. cerevisiae bub3 mutant strain, hits give high values
# Method in brief: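 Growth of a checkpoint-deficient yeast mutant is measured after compound exposure. Values represent inhibition relative to vehicle.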
# [12] = NCI Yeast Anticancer Drug Screen. Data for the wt2 strain (AID 169);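 further: 0% = growth of vehicle-treated yeast cultures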; conditions: S. cerevisiae wt2 strain growth inhibition, hits give high values
# Method in brief: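 This strain belongs to a panel of yeast strains with defined genetic alterations in DNA damage repair or cell cycle control. Compounds are applied, and growth inhibition is measured against vehicle-treated cultures.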
# [13] = NCI Yeast Anticancer Drug Screen. Data for the mlh1 strain (AID 171);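 further: 0% = growth of vehicle-treated control cultures of the same strain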; conditions: S. cerevisiae mlh1 strain growth inhibition, hits give high values
# Method in brief: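 Growth of the mutant yeast strain after compound exposure, expressed as inhibition relative to vehicle-only controls.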
# [14] = NCI Yeast Anticancer Drug Screen. Data for the sgs1 strain (AID 173);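 further: 0% = growth of vehicle-only control cultures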; conditions: S. cerevisiae sgs1 mutant, hits give high values
# Method in brief: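 Growth of a yeast strain bearing a defined genetic alteration is measured after compound treatment. Inhibition is expressed relative to vehicle-only controls.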
# [15] = NCI Yeast Anticancer Drug Screen. Data for the mlh1 rad18 strain (AID 175); conditions: S. cerevisiae mlh1 rad18 strain growth inhibition, hits give high values
# Method in brief: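 Read-out is yeast growth inhibition, calculated against vehicle-only controls. The compound was applied to a strain engineered with DNA damage repair alterations.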
# [16] = NCI Yeast Anticancer Drug Screen. Data for the rad18 strain (AID 177); conditions: S. cerevisiae rad18 mutant growth inhibition, hits give high values
# Method in brief: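 Growth of the mutant yeast strain after compound exposure, normalised to vehicle-only cultures.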
# [17] = at 5.0 µM (retest, dose inferred, filed as 0.5)
# [18] = at 50.0 µM (retest, dose inferred, filed as 5.0)
compound,measurement,setting,value
CN(C)C=NC1CCC(C(C)(C)C)CC1 (stereo unspecified),growth inhibition,[1]; at 1.2 µM,-5%
same,growth inhibition,[1]; at 3.7 µM,7%
same,growth inhibition,[1]; at 11.0 µM,34%
same,growth inhibition,[1]; at 33.0 µM,74% (active)
same,growth inhibition,[1]; at 100.0 µM,99% (active)
same,growth inhibition,[2]; at 1.2 µM,-4%
same,growth inhibition,[2]; at 3.7 µM,-5%
same,growth inhibition,[2]; at 11.0 µM,-1%
same,growth inhibition,[2]; at 33.0 µM,51%
same,growth inhibition,[2]; at 100.0 µM,97% (active)
same,growth inhibition,[3]; at 1.2 µM,-2%
same,growth inhibition,[3]; at 3.7 µM,5%
same,growth inhibition,[3]; at 11.0 µM,10%
same,growth inhibition,[3]; at 33.0 µM,30%
same,growth inhibition,[3]; at 100.0 µM,73% (active)
same,growth inhibition,[4]; at 1.2 µM,-1%
same,growth inhibition,[4]; at 3.7 µM,-1%
same,growth inhibition,[4]; at 11.0 µM,45%
same,growth inhibition,[4]; at 33.0 µM,97% (active)
same,growth inhibition,[4]; at 100.0 µM,99% (active)
same,growth inhibition,[5]; at 1.2 µM,-3%
same,growth inhibition,[5]; at 3.7 µM,-1%
same,growth inhibition,[5]; [17],28%
same,growth inhibition,[5]; at 11.0 µM,59%
same,growth inhibition,[5]; at 33.0 µM,97% (active)
same,growth inhibition,[5]; [18],97% (active)
same,growth inhibition,[5]; at 50.0 µM,98.8% (active)
same,growth inhibition,[5]; at 100.0 µM,99% (active)
same,growth inhibition,[6]; at 1.2 µM,2%
same,growth inhibition,[6]; at 3.7 µM,0%
same,growth inhibition,[6]; [17],-24%
same,growth inhibition,[6]; at 11.0 µM,10%
same,growth inhibition,[6]; at 33.0 µM,73% (active)
same,growth inhibition,[6]; [18],99% (active)
same,growth inhibition,[6]; at 50.0 µM,95.8% (active)
same,growth inhibition,[6]; at 100.0 µM,99% (active)
same,growth inhibition,[7]; at 1.2 µM,-1%
same,growth inhibition,[7]; at 3.7 µM,11%
same,growth inhibition,[7]; at 11.0 µM,75% (active)
same,growth inhibition,[7]; at 33.0 µM,98% (active)
same,growth inhibition,[7]; at 100.0 µM,99% (active)
same,growth inhibition,[8]; [17],14%
same,growth inhibition,[8]; [18],98% (active)
same,growth inhibition,[8]; at 50.0 µM,97.7% (active)
same,growth inhibition,[9]; at 1.2 µM,1%
same,growth inhibition,[9]; at 3.7 µM,9%
same,growth inhibition,[9]; at 11.0 µM,44%
same,growth inhibition,[9]; at 33.0 µM,95% (active)
same,growth inhibition,[9]; at 100.0 µM,99% (active)
same,growth inhibition,[10]; [17],17%
same,growth inhibition,[10]; [18],98% (active)
same,growth inhibition,[10]; at 50.0 µM,98.4% (active)
same,growth inhibition,[11]; at 1.2 µM,-8%
same,growth inhibition,[11]; at 3.7 µM,-2%
same,growth inhibition,[11]; [17],62%
same,growth inhibition,[11]; at 11.0 µM,55%
same,growth inhibition,[11]; at 33.0 µM,94% (active)
same,growth inhibition,[11]; [18],98% (active)
same,growth inhibition,[11]; at 50.0 µM,97.5% (active)
same,growth inhibition,[11]; at 100.0 µM,99% (active)
same,growth inhibition,[12]; at 1.2 µM,0%
same,growth inhibition,[12]; at 3.7 µM,4%
same,growth inhibition,[12]; at 11.0 µM,34%
same,growth inhibition,[12]; at 33.0 µM,88% (active)
same,growth inhibition,[12]; at 100.0 µM,99% (active)
same,growth inhibition,[13]; at 1.2 µM,8%
same,growth inhibition,[13]; at 3.7 µM,1%
same,growth inhibition,[13]; at 11.0 µM,47%
same,growth inhibition,[13]; at 33.0 µM,94% (active)
same,growth inhibition,[13]; at 100.0 µM,99% (active)
same,growth inhibition,[14]; at 1.2 µM,1%
same,growth inhibition,[14]; at 3.7 µM,2%
same,growth inhibition,[14]; at 11.0 µM,55%
same,growth inhibition,[14]; at 33.0 µM,95% (active)
same,growth inhibition,[14]; at 100.0 µM,99% (active)
same,growth inhibition,[15]; [17],-32%
same,growth inhibition,[15]; [18],98% (active)
same,growth inhibition,[15]; at 50.0 µM,98.2% (active)
same,growth inhibition,[16]; at 1.2 µM,-3%
same,growth inhibition,[16]; at 3.7 µM,8%
same,growth inhibition,[16]; at 11.0 µM,54%
same,growth inhibition,[16]; at 33.0 µM,93% (active)
same,growth inhibition,[16]; at 100.0 µM,99% (active)
NCCNCCNc1ccc(NCCNCCN)c2c1C(=O)c1c(O)ccc(O)c1C2=O,growth inhibition,[1]; at 1.2 µM,34%
same,growth inhibition,[1]; at 3.7 µM,48%
same,growth inhibition,[1]; at 11.0 µM,91% (active)
same,growth inhibition,[1]; at 33.0 µM,93% (active)
same,growth inhibition,[1]; at 100.0 µM,85% (active)
same,growth inhibition,[2]; at 1.2 µM,-49%
same,growth inhibition,[2]; at 3.7 µM,-2%
same,growth inhibition,[2]; at 11.0 µM,-4%
same,growth inhibition,[2]; at 33.0 µM,0%
same,growth inhibition,[2]; at 100.0 µM,12%
same,growth inhibition,[3]; at 1.2 µM,9%
same,growth inhibition,[3]; at 3.7 µM,36%
same,growth inhibition,[3]; at 11.0 µM,69%
same,growth inhibition,[3]; at 33.0 µM,84% (active)
same,growth inhibition,[3]; at 100.0 µM,69%
same,growth inhibition,[4]; at 1.2 µM,-2%
same,growth inhibition,[4]; at 3.7 µM,0%
same,growth inhibition,[4]; at 11.0 µM,1%
same,growth inhibition,[4]; at 33.0 µM,7%
same,growth inhibition,[4]; at 100.0 µM,19%
same,growth inhibition,[5]; at 1.2 µM,17%
same,growth inhibition,[5]; at 3.7 µM,49%
same,growth inhibition,[5]; [17],20%
same,growth inhibition,[5]; at 11.0 µM,82% (active)
same,growth inhibition,[5]; at 33.0 µM,88% (active)
same,growth inhibition,[5]; [18],66%
same,growth inhibition,[5]; at 50.0 µM,87.7% (active)
same,growth inhibition,[5]; at 100.0 µM,84% (active)
same,growth inhibition,[6]; at 1.2 µM,27%
same,growth inhibition,[6]; at 3.7 µM,1%
same,growth inhibition,[6]; [17],0%
same,growth inhibition,[6]; at 11.0 µM,-7%
same,growth inhibition,[6]; at 33.0 µM,11%
same,growth inhibition,[6]; [18],45%
same,growth inhibition,[6]; at 50.0 µM,0.2%
same,growth inhibition,[6]; at 100.0 µM,31%
same,growth inhibition,[7]; at 1.2 µM,-4%
same,growth inhibition,[7]; at 3.7 µM,-2%
same,growth inhibition,[7]; at 11.0 µM,0%
same,growth inhibition,[7]; at 33.0 µM,5%
same,growth inhibition,[7]; at 100.0 µM,15%
same,growth inhibition,[8]; [17],-6%
same,growth inhibition,[8]; [18],8%
same,growth inhibition,[8]; at 50.0 µM,15.1%
same,growth inhibition,[9]; at 1.2 µM,-10%
same,growth inhibition,[9]; at 3.7 µM,-7%
same,growth inhibition,[9]; at 11.0 µM,-10%
same,growth inhibition,[9]; at 33.0 µM,-9%
same,growth inhibition,[9]; at 100.0 µM,40%
same,growth inhibition,[10]; [17],32%
same,growth inhibition,[10]; [18],34%
same,growth inhibition,[10]; at 50.0 µM,7%
same,growth inhibition,[11]; at 1.2 µM,-4%
same,growth inhibition,[11]; at 3.7 µM,-11%
same,growth inhibition,[11]; [17],20%
same,growth inhibition,[11]; at 11.0 µM,-10%
same,growth inhibition,[11]; at 33.0 µM,-8%
same,growth inhibition,[11]; [18],-1%
same,growth inhibition,[11]; at 50.0 µM,-1.95%
same,growth inhibition,[11]; at 100.0 µM,20%
same,growth inhibition,[12]; at 1.2 µM,-3%
same,growth inhibition,[12]; at 3.7 µM,-3%
same,growth inhibition,[12]; at 11.0 µM,-3%
same,growth inhibition,[12]; at 33.0 µM,14%
same,growth inhibition,[12]; at 100.0 µM,53%
same,growth inhibition,[13]; at 1.2 µM,0%
same,growth inhibition,[13]; at 3.7 µM,-2%
same,growth inhibition,[13]; at 11.0 µM,-1%
same,growth inhibition,[13]; at 33.0 µM,-1%
same,growth inhibition,[13]; at 100.0 µM,16%
same,growth inhibition,[14]; at 1.2 µM,1%
same,growth inhibition,[14]; at 3.7 µM,4%
same,growth inhibition,[14]; at 11.0 µM,2%
same,growth inhibition,[14]; at 33.0 µM,13%
same,growth inhibition,[14]; at 100.0 µM,25%
same,growth inhibition,[15]; [17],11%
same,growth inhibition,[15]; [18],0%
same,growth inhibition,[15]; at 50.0 µM,16.5%
same,growth inhibition,[16]; at 1.2 µM,4%
same,growth inhibition,[16]; at 3.7 µM,2%
same,growth inhibition,[16]; at 11.0 µM,9%
same,growth inhibition,[16]; at 33.0 µM,22%
same,growth inhibition,[16]; at 100.0 µM,48%
